# Sampled rows, rich in hits. Any-hit rate of the full collection: about 1.8%.
# Sa RN4220 lethal: S. aureus RN4220 growth inhibition; OD600, 16 h; inhibition, % (concentration not given with the values); 0.33% of 330,000 active; AID 1259311; in the data active means inhibition above about 85%;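 further: plate controls were untreated cells for no effect and reference antibiotic for full effect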
# PfHsp40 yeast: rescue of PfHsp40-mediated yeast toxicity; 0.68% of 340,000 active; AID 504582; S. cerevisiae expressing PfHsp40, growth rescue, ATP luminescence; growth rescue, % at 12.5 µM; in the data active means growth rescue above about 28%, passing the limit was not always enough;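 further: yeast W303a lacking pdr1 and pdr3 grown in galactose medium; growth measured after three days at 30 °C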
# ugtP null kill: kills S. aureus RN4220 lacking UgtP; growth inhibition, % (test concentration not listed); S. aureus RN4220 ugtP deletion, OD600 growth, 16 h; 0.54% of 330,000 active; in the data active means growth inhibition above about 68%;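 further: plate controls were untreated wells for no effect and antibiotic for full effect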
# VHR inh abs: blocks human VHR1 dual specificity phosphatase; P51452; recombinant VHR phosphatase, pNPP absorbance; inhibition, % at 13.3 µM; 0.52% of 290,000 active; in the data active means inhibition above about 50%
# Target sequence (P51452 whole entry, looked up): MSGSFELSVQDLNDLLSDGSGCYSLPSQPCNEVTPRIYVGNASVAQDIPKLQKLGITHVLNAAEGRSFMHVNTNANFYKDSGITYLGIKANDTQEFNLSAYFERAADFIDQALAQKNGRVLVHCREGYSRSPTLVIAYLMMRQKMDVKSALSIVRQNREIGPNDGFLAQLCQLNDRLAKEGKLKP
# PriA SSB inh: blocks PriA binding to SSB C-terminal tail | AlphaScreen SSBct-PriA binding, biotinylated peptide | inhibition, % at 33 µM | 0.6% of 430,000 active; in the data active means inhibition mostly above about 37%, no sharp cut-off; inactive means mostly below about 20%;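 further: plate controls were negative control peptide for no effect and reference peptide for full effect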
# Mtb hypoxia inh: inhibitors of hypoxia-regulated fluorescent reporter in Mycobacterium tuberculosis. 0.1% of 300,000 active. fluorescence inhibition, % (no concentration beside the values). M. tuberculosis hypoxia-regulated fluorescent reporter, fluorescence; in the data active means fluorescence inhibition mostly above about 23%, no sharp cut-off; inactive means mostly below about 17%
# Starred values were filed as active, the others as inactive; ? = inconclusive; nt = no result shown; ! = not active in a repeat.
SMILES,Sa RN4220 lethal,PfHsp40 yeast,ugtP null kill,VHR inh abs,PriA SSB inh,Mtb hypoxia inh
CCOc1ncccc1C(=O)Nc1ccc2c(c1)OCO2,nt,0,nt,18,-8,nt
O=C(NCCCn1ccnc1)C(=O)NCC1OCCN1S(=O)(=O)c1ccccc1 (stereo unspecified),nt,0,nt,10,43*,nt
C=C(C)CN1C(=O)C2(OCCO2)c2cc(Br)ccc21,6,nt,8,nt,-7,14
COc1ccc(C=C2SC(=S)NC2=O)cc1,nt,0,nt,nt,3,nt
O=C(CSc1nc2c(oc3ccccc32)c(=O)n1C1CCCC1)NCc1ccc(F)cc1,nt,nt,nt,nt,7,nt
Cc1ccc(S(=O)(=O)Nc2ccccc2C(=O)Nc2nc3c(C)cc(Cl)cc3s2)cc1,nt,nt,nt,nt,4,nt
O=C(NCC(c1cccs1)S(=O)(=O)c1cccs1)OCc1ccccc1 (stereo unspecified),nt,nt,nt,nt,5,nt
CC(CCc1ccccc1)NC(=O)Nc1c[nH]c2ccccc12 (stereo unspecified),nt,nt,nt,nt,39*,nt
COc1ccc(-c2nc(CSCC(=O)N3CCC4(CC3)OCCO4)c(C)o2)cc1OC,-3,0,-3,25,0,-5
Cc1cc(NC(=O)CN2C(=O)CC(C)Sc3ccccc32)no1 (stereo unspecified),nt,nt,nt,nt,-1,nt
COc1ccc(-c2coc3cc(OC)cc(O)c3c2=O)cc1,nt,1,nt,35,1,nt
O=C(CC=NO)Nc1ccc(Oc2ccccc2)cc1,2,nt,1,nt,2,15
CCOC(=O)/C(=C/c1ccc(OC(=O)c2ccccc2)cc1)C(C)=O,6,312*,6,3,7,-2
COc1ccc(OCC(O)COc2ccc(C(=O)O)cc2)cc1 (stereo unspecified),-2,-1,2,51*,-17,-5
CCC(CC)NC(=O)CCc1nc2ccccc2c(=O)[nH]1,3,-2,1,51*,0,8
Cc1cccc(Nc2nc(Cl)ncc2F)c1C,2,?,-6,60*,1,3
Cc1ccc(CNC(=S)NC2CCC(C(C)(C)C)CC2)cc1 (stereo unspecified),-9,188*,-9,-15,-9,0
COc1ccc2nc(-n3c(C)ccc3C)sc2c1,12,2,30,11,5,-5
COc1cccc(-c2ccnc3[nH]n(-c4ccccc4)c(=O)c23)c1,1,-1,11,51*,0,19
CCOC(=O)CC1C(=O)NCCN1Cc1cccc(OC)c1 (stereo unspecified),3,0,7,19,1,-3
Cn1c(O)c(C=C2C=c3ccccc3=NC2=O)c(=O)n(C)c1=O,nt,nt,nt,nt,-3,nt
O=C(Nc1ccc(-c2ccc3nnc(-c4ccccn4)n3n2)cc1)c1cccnc1Cl,nt,nt,nt,nt,87*,nt
COc1ccc(NC(=O)Cn2cccc(-c3nc(-c4ccccc4)no3)c2=O)c(OC)c1,nt,nt,nt,nt,2,nt
Cc1ccc(NC(=O)NNC(=O)c2cc3ccccc3cc2O)cc1,5,70*,1,6,-12,9
CCN1C(=O)/C(=C\N(C)C)c2ccccc21,2,41*,0,9,-4,14
SMILES,Sa RN4220 lethal,PfHsp40 yeast,ugtP null kill,VHR inh abs,PriA SSB inh,Mtb hypoxia inh
CCn1cc(C(=O)O)c(=O)c2cc(Br)ccc21,11,33*,8,0,-16,5
COc1ccc(-c2cc(-c3ccccc3)nc(NN)n2)cc1OC,9,1,-4,54*,-4,3
c1ccc(-c2nnc(-c3ccco3)c(-c3ccco3)n2)nc1,nt,nt,nt,nt,114*,nt
COc1nn(C)cc1C(=O)Nc1ccn2nccc2c1,nt,nt,nt,nt,-30,nt
CCOc1ccc(NC(=O)CSc2ncc(-c3ccc(F)cc3)n2Cc2ccco2)cc1,-13,21,17,-15,43*,12
O=C(N=Nc1c(O)[nH]c2ccc([N+](=O)[O-])cc12)c1ccccc1Cl,0,0,2,57*,-7,-6
CCc1ccc(/C=C(/C#N)C(N)=S)cc1,9,1,5,3,38*!,5
CCOC(=O)C1=CN(Cc2cccc(F)c2)S(=O)(=O)NC1c1cccc(OC)c1 (stereo unspecified),4,0,13,nt,47*,6
CC(=O)Nc1ccc(OCC(O)Cn2c3ccccc3c3ccccc32)c(C)c1 (stereo unspecified),0,9,-34,22,-2,8
Cn1cc(C(=O)c2cccc(Cl)c2)cc1/C=N\O,nt,30*,nt,23,nt,nt
COc1ccc(S(=O)(=O)N2CCCCC2CC(=O)Nc2nc3ccc(C)cc3s2)cc1 (stereo unspecified),nt,nt,nt,nt,22,nt
COc1ccc(C(=O)CSc2nnc(CCc3c(C)[nH]c(=O)n(C)c3=O)o2)cc1OC,nt,nt,nt,nt,8,nt
COc1ccc(C(=O)Cn2nc(CNc3ccc(Br)cc3)[n+]3c2CCCCC3)cc1,99*,-1,98*,-5,11,nt
O=C(/C=C/c1ccccc1Cl)c1ccccc(=O)c1O,20,64*,-11,-17,-2,8
Cn1cccc(C(=O)NC[C@H]2CCCN2c2nccs2)c1=O,nt,nt,nt,nt,-16,nt
Cc1ccc(-c2cc(C(=O)N3CCC(NC(=O)c4cccc(N(C)C)c4)CC3)[nH]n2)c(C)c1,nt,nt,nt,nt,48*,nt
CCc1ccc(NC(=O)CSc2ccc(-c3ccccn3)nn2)cc1,4,305*,18,-13,5,6
CCOC(=O)C1CCCN(C2CC(=O)N(c3ccccc3)C2=O)C1 (stereo unspecified),3,0,7,42,-3,1
CCn1c(=N)c(S(=O)(=O)c2ccccc2)cc2c(=O)n3ccccc3nc21,6,-1,13,14,-2,-5
COC(=O)c1ccc2c(=O)n(CCCC(=O)N3CCN(c4cccc(C)c4C)CC3)c(=S)[nH]c2c1,nt,nt,nt,nt,-13,nt
Cc1cc(C)c(OCC(=O)Nc2ccc(NC(=O)c3ccco3)cc2)c([N+](=O)[O-])c1,9,-2,1,-8,2,6
CCOc1ccc(NC(=O)c2oc3ccccc3c2NC(=O)CC2CCCC2)cc1,nt,nt,nt,nt,-17,nt
COc1ccccc1Nc1ccc([N+](=O)[O-])cc1N,-1,-2,-10,53*,32,-1
C[C@H]1CCc2cc(F)ccc2N1C(=O)C1CN(S(C)(=O)=O)C1,nt,nt,nt,nt,-7,nt
O=C1CCCC(=O)N1CCS(=O)(=O)N1CCN(c2ccccc2)CC1,nt,nt,nt,nt,-19,nt
SMILES,Sa RN4220 lethal,PfHsp40 yeast,ugtP null kill,VHR inh abs,PriA SSB inh,Mtb hypoxia inh
Cc1ccc(NC(=O)CS(=O)(=O)c2cn(C)c3ccccc23)c(C)c1,1,-2,7,30,104*,9
CSc1nc(Cl)c(Cc2ccc(OCC(C)C)cc2)c(N2CCOCC2)n1,-3,-1,94*,39,-15,2
Cc1cc(=O)oc2cc(OC(C)C(=O)NCCCn3ccnc3)ccc12 (stereo unspecified),2,95*,5,18,9,7
Cc1ccccc1N1CCN(Cc2ccc(O)c3ncccc23)CC1,nt,nt,nt,nt,87*,nt
Cc1cccc2sc(NNC(=O)c3ccc(S(=O)(=O)N4CCCC(C)C4)cc3)nc12 (stereo unspecified),8,356*,-11,-4,1,0
C=CCC[C@@H](Cc1ccc(F)cc1)C(=O)OC[C@@H]1CCCN1C(=O)[C@@H](CC=C)CC(=O)N[C@@H](CO)Cc1ccccc1,nt,41*,nt,nt,-12,nt

# Screens (PubChem BioAssay)
